Screens from PubChem.
An excerpt weighted towards active compounds, which were near 27% of everything screened.
CYP2C9 inhib: blockers of cytochrome P450 2C9 activity – biochemical, luminescence, ADME assay, primary screen; inhibition, % at 5 µM; AID 777, 2007; CYP2C9 Supersomes, luciferin-H conversion; actives 20% (n = 96,000);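 active = blocking of liver enzyme CYP2C9 beyond about 50% at 5 µM, limit read from the data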
sEH act: soluble epoxide hydrolase activators, primary screen, biochemical, human sEH. Bifunctional epoxide hydrolase 2 (Homo sapiens), P34913. purified human sEH enzymatic activity, activator screen. activation, % at 2 µM. actives 0.04% (n = 91,000). AID 717, 2007; in the data active = activation above about 37%
Target sequence (P34913 whole entry, looked up): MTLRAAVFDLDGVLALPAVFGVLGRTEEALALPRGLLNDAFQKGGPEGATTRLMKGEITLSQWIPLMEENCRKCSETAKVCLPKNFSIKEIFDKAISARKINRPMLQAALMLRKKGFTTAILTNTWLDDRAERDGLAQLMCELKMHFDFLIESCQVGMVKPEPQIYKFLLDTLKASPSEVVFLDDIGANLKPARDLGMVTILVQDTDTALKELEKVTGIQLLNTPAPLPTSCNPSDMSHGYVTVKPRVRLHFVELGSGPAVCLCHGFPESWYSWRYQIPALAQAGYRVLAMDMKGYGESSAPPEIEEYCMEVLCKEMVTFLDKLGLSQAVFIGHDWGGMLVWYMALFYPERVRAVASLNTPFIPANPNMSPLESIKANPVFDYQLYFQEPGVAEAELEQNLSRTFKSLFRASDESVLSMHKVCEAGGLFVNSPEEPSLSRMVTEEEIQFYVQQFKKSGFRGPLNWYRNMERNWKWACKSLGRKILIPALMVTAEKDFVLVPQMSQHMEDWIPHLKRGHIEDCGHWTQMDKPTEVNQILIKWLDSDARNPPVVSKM
CYP2C9 activ: human CYP2C9 activators, primary screen, biochemical, luminescence. Cytochrome P450 2C9 (Homo sapiens), P11712. recombinant CYP2C9, luciferin-H conversion; hits give high values; factor 1 = untreated enzyme, 0 = blocked. activation factor at 5 µM. actives 1.4% (n = 96,000);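 active = activation factor of 2 or more for CYP2C9 at a 5 µM dose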
sEH inhibitor: soluble epoxide hydrolase inhibitors, primary screen, biochemical, human sEH; inhibition, % at 2 µM; actives 0.34% (n = 91,000); AID 707, 2007; Bifunctional epoxide hydrolase 2 (Homo sapiens), P34913; recombinant human sEH enzymatic activity assay; in the data active = inhibition above about 80%
CYP2C19 activ: human CYP2C19 activators, primary screen, biochemical, luminescence. AID 1025, 2008. recombinant CYP2C19, luciferin-H EGE luminescence; hits give high values; 0 = fully inhibited enzyme, 1 = untreated enzyme. 96,000 tested, under 10 active. Cytochrome P450 2C19 (Homo sapiens), P33261. activation factor at 5 µM;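 active = activation factor of at least 2 at 5 µM in the primary screen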
CYP2C19 inhib: blockers of cytochrome P450 2C19 activity – biochemical, luminescence, ADME assay, primary screen | P33261 | CYP2C19 Supersomes, luciferin-H EGE luminescence, 30 min | inhibition, % at 5 µM | actives 21% (n = 96,000) | AID 778, 2007;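 active = CYP2C19 inhibition above a set limit at 5 µM in the primary screen, cut at about 50% in these data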
Numbers stand for hits; n = inactive; x = no result shown.

SMILES	CYP2C9 inhib	sEH act	CYP2C9 activ	sEH inhibitor	CYP2C19 activ	CYP2C19 inhib
C/C(=N/OC(=O)c1cccc(Cl)c1)c1nccs1	n	n	n	n	n	n
O=C(CS(=O)(=O)Cc1ccccc1)Nc1nc2c(s1)CCCC2	n	n	n	n	n	56
CNC(=O)c1nnn(Cc2ccccc2)c1NC(=O)C(F)(F)F	n	n	n	n	n	n
COC(=O)Nc1sc2c(c1C(=O)N1CCOCC1)CCC(C)C2 (stereo unspecified)	n	n	n	n	n	n
COC(=O)c1nn(-c2ccccc2)c(=O)cc1Oc1ccccc1	n	n	n	n	n	n
C=CCn1c(SCc2csc(C)n2)nc2sc3c(c2c1=O)CCCC3	50.4	n	n	n	n	n
Cc1ccc(C2c3c(oc4cc(C)c(C)cc4c3=O)C(=O)N2CCCN2CCOCC2)cc1 (stereo unspecified)	n	x	n	x	n	n
COC(=O)CCC(NC(=O)c1cc(-c2ccc3c(c2)OCCO3)oc1C)C(=O)OC (stereo unspecified)	n	n	n	n	n	52
Cc1cc(C(=O)CSc2nnc(-c3ccccc3)o2)c(C)n1CC1COc2ccccc2O1 (stereo unspecified)	n	n	n	n	n	88
O=C(Nc1ncnc2c1CCC2)C12CC3CC(CC(C3)C1)C2	n	x	n	x	n	n
COc1ccc(NC(=O)CSc2nc3c(c(=O)n2-c2ccccc2)SCC3)c(OC)c1	n	x	n	x	n	n
O=C(CSc1nnc(-c2ccco2)o1)NC(=O)C1COc2ccccc2O1 (stereo unspecified)	n	x	n	x	n	61
CCC(=O)Nc1ccc(C(=O)OCc2ccccc2Cl)cc1	n	n	n	n	n	57
CCN(CC(=O)Nc1ccc2c(c1)OCO2)Cc1nc2ccccc2c(=O)[nH]1	81	x	n	x	n	77
N#CCCCSc1nnc(-c2ccccn2)o1	n	n	n	n	n	n
COC(=O)c1c(NC(=O)c2ccco2)sc2c1CCC2	n	n	n	n	n	n
CCOC(=O)Cn1nnnc1C(C(C)C)N(Cc1cc2c(C)cc(C)cc2[nH]c1=O)C1CCCC1 (stereo unspecified)	x	n	x	n	x	x
CCCN(CC1CC1)C(=O)CSc1ncnc2sc(C)c(C)c12	53.3	n	n	n	n	91.6
COc1cc(NC(=O)CN(C)S(=O)(=O)c2ccc(C)cc2)cc(OC)c1	n	n	n	n	n	82
Cc1cc(S(=O)(=O)N2CCC(NC(=O)C34CC5CC(CC(C5)C3)C4)CC2)ccc1-n1cnnn1	n	n	n	n	n	n
CCCS(=O)(=O)C(=C1NCCO1)S(=O)(=O)CCC	n	n	n	n	n	n
Cc1cc(C)cc(NC(=O)c2nccnc2C(=O)O)c1	n	n	n	n	n	n
COc1ccccc1NC(=O)C1C2C=CC3(CN(Cc4cccnc4)C(=O)C13)O2 (stereo unspecified)	n	n	n	n	n	n
COc1ccc(CNC(=O)CN(Cc2ccc(Cl)cc2)S(=O)(=O)c2ccccc2)cc1	n	n	n	n	n	n
Cc1ccc(CNc2oc(-c3cccs3)nc2C#N)cc1	78	n	n	n	n	n
SMILES	CYP2C9 inhib	sEH act	CYP2C9 activ	sEH inhibitor	CYP2C19 activ	CYP2C19 inhib
O=C(C1CCCCC1)N1CCCC(c2nc3c(nnn3Cc3ccccc3)c(=O)[nH]2)C1 (stereo unspecified)	n	n	n	n	n	n
CCOc1ccc(C(OC(=O)c2ccco2)C(=O)NCc2ccc(C)cc2)cc1 (stereo unspecified)	n	n	n	n	n	n
COc1ccccc1N1CCN(S(=O)(=O)c2ccc3c4c(cccc24)C(=O)N3)CC1	n	x	n	x	n	n
Cc1cc(SCNC(=O)c2ccccc2)ncn1	n	x	n	x	n	n
CCOCCCNS(=O)(=O)c1ccc(NC(=O)N2c3ccccc3Sc3ccccc32)cc1	92.2	n	n	n	n	n
CCOC(=O)c1nn(-c2ccccc2C)c2nc(CC(C)C)c(C#N)c(=O)n12	x	n	x	n	x	x
O=C(Nc1cccc(C(F)(F)F)c1)c1ccco1	n	n	n	n	n	n
CCOc1ccc(NC(=O)N2CCC(n3c(=O)[nH]c4ccccc43)CC2)cc1	66	n	n	n	n	n
CN(c1ncc(C(F)(F)F)cc1Cl)n1cc(C(N)=O)c2ccccc2c1=O	83.4	n	n	n	n	57.3
Cc1ccc(-c2nc(N/N=C/c3cccnc3)c3ccccc3n2)cc1	81.5	n	n	n	n	96.3
N#Cc1c(N)n(CCNC(=O)c2cccs2)c2nc3ccccc3nc12	n	x	n	x	n	87.4
Cc1noc(C)c1CSc1nnc2c(C)cc3ccccc3n12	x	n	x	n	x	x
c1ccc2c(c1)nnn2Cc1nnc2sc(-c3ccncc3)nn12	57	n	n	n	n	78
Cc1ccc(-c2nn3c(C)nnc3s2)cc1NC(=O)c1cccnc1	60	n	n	n	n	50
N/C(Cc1ccc([N+](=O)[O-])cc1)=N\OC(=O)C(c1ccccc1)c1ccccc1	54.2	n	n	n	n	n
Cc1ccc(C2CC(c3cccc(Br)c3)Nc3nnnn32)cc1 (stereo unspecified)	n	n	n	n	n	51.4
O=C(NCc1ccco1)c1cccc(-c2nnc(-c3ccccc3)o2)c1	82.5	n	n	n	n	71.1
CCN1c2cccc3cccc(c23)S1(=O)=O	n	n	6.2	n	n	78
O=C1CC(c2ccccc2)CN1S(=O)(=O)c1ccccc1 (stereo unspecified)	n	n	2.5	n	n	99
Cc1ccccc1C(=O)N1CCN(c2ccc(NC(=O)c3ccco3)cc2Cl)CC1	n	n	n	n	n	n
CCSc1nc2cc(C(=O)OC)ccc2c(=O)n1CC	x	n	x	n	x	x
CCC(C)(c1ccc(C=O)s1)c1ccc(C=O)s1	52	n	n	n	n	n
CC(C)C(=O)N1CCN(c2ccccc2NC(=O)Cc2ccc(Cl)cc2)CC1	n	n	n	n	n	n
